Measured values as given in the supplement of paper PMC6555819.

The sequences below were run on PPARg:RXRa IVT, anti-PPARg (NR concentration 270 nM, RXRa partner concentration 90 nM) (assay: PBM binding z-score (relative to random genomic background probes); higher = stronger binding; sequences stand for … in GC…GCGATTGACAGCGTAGAATGAAGG).
Procedure, shortened: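 For binding z-scores, the reference was random background probes on custom Agilent 4×180K protein-binding microarrays. These arrays were incubated 1 h with ligand-free nuclear receptor dimers in PBS pH 7.4, 2% milk, 0.02% Triton X-100, 1 mM DTT, 0.2 mg/mL BSA and 0.4 mg/ml salmon testes DNA. Fluorescence was scanned after antibody detection of each partner (one per run) and regression-normalized.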

Going from CCTTACGGGACACTGACAGGTTATAGCATTTGGA to AGAACGAGGGCAATGAGTTGAGAGCACGGGTGGC, the PBM binding z-score rises from 0.149 to 2.73.

First: CCTGCTAGGTCAATGGTCGGCTAAAGCAGCTCGC
Second: CCGACTGGGGCTAAGGTTACCATACTCAGTACGA
The PBM binding z-score of the first is higher: 4 for the first, 2.11 for the second.

Going from CTTCCAAGGTCAATGCTAGGTCAGTGAAAGCATT to CATACTGGGCCAAAGGTCATTGATTCCAATGCTC, the PBM binding z-score rises from 4.08 to 6.31.

Compared with AGAACGAGGGCACGCTGAGTTGCTAGCAGAGTAG, CCTCGGAGGACCACAGGAGGTCAGAGCTGCCAGA is lower in PBM binding z-score: 3.97 for the first, -0.16 for the second.

First: AGTCAAAGTTCAGGACGAGGTTACGTAAAGCACG
Second: TCTAGTTGGTCACGGACGTCACACACGACGGGTA
The PBM binding z-score of the first is higher: 2.22 for the first, 1.94 for the second.

Compared with TAGCCTAGGTCATTGCGCCAGTATAGTACGCATC, TCTTTTAGATCAAGCAGGTTAAGAAAGCCTGAGT is lower in PBM binding z-score: 2.83 for the first, 0.619 for the second.

Going from CATACAGGGTCAGCTAGGCCACAGTAGGGACGGC to GCTAGTTGGTCAGTAAAAGGTCACACGCCGGTCG, the PBM binding z-score rises from 2.82 to 3.13.

Going from ACAGACAAGTGAGTGAAGGTAACTCAGCTGGACG to CCTACTGGGCCATTCAGAGGTCTTTGATCATATG, the PBM binding z-score rises from -0.138 to 3.47.

Compared with CCGACTGGGGTAGAAAGGTTACCATACCATCCGG, CCGACTGGGGCATAAGGTTAGCATAAGCCAGCCC is higher in PBM binding z-score: 1.2 for the first, 2.86 for the second.

Going from CGTCAAAGTTCCACTAAGGTAACGTAAAGCACGC to CCGACTGGGGCAGATAGGTTACCATACCATCCGG, the PBM binding z-score rises from 0.925 to 1.4.

Going from CATACAGGGTCAGCTAGGCGAGAGTAGGGACGGC to GGAACGAGGGCAAGTTGATCGCAGAGTTTGATGG, the PBM binding z-score rises from 2.05 to 2.88.
